Screening results: PubChem, National Center for Advancing Translational Sciences (NCATS)
A selection: hits, their analogues and other compounds. The true share with any hit is near 5.7%.
Nrf2 block: Nrf2 pathway inhibition | A549 ARE-Fluc reporter, luciferase luminescence, 18-24 h | Potency, µM (doses to about 46 µM), hits mostly inhibitors | 360,000 compounds, 2.1% hits | AID 504444; also: nearly all actives have a fitted effect of over 60% in size
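Quantitative HTS in A549 cells stably bearing an antioxidant response element-firefly luciferase construct. Inhibition of Nrf2-driven transcription was scored by luminescence after 18-24 h of compound exposure at 37 °C.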
KB-V1 cytotox: kills drug-selected multidrug resistant KB-V1 cells; Potency, µM (series often up to 46.1 µM), usual class: cytotoxic; KB-V1 MDR cells viability, CellTiter-Glo, 72 h; 400,000 compounds, 3.4% hits; also: nearly all actives have a fitted effect of over 60% in size
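qHTS viability screen in drug-selected KB-V1 MDR cells: 72 h compound treatment at 37 degrees C, ATP luminescence end point.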
A549 viability: kills or reduces viability of A549 cells in Nrf2 counter-screen | 390,000 compounds, 0.16% hits | Potency, µM (titrated, usually from 46 µM), actives largely listed as inhibitors | A549 ARE-Fluc cells, CellTiter-Fluor viability, 18-24 h | AID 504648
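A549 ARE-Fluc cells in 5% FBS OPTI-MEM, 5000 cells/well, rested 2 h then exposed to compounds in concentration-response for 18-24 h at 37 °C. Viability by CellTiter-Fluor fluorescence (Ex 405/Em 525) after 30 min; luciferase luminescence (BugLite, 15 min, RT) read afterwards.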
KB-3-1 tox: KB-3-1 parental cell cytotoxicity; KB-3-1 viability, CellTiter-Glo ATP luminescence, 72 h; Potency, µM (series often up to 46.1 µM), most hits filed as cytotoxic; 400,000 compounds, 1.4% hits; also: nearly all actives have a fitted effect of over 60% in size
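Cells are dispensed, compounds pinned in, plates held at 37 °C for 72 h, then CellTiter-Glo is added and luminescence read after 10 minutes. Cell line: parental KB-3-1 in phenol-red-free DMEM, 10% FBS.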
Giardia kill: kills Giardia lamblia. 340,000 compounds, 0.15% hits. Giardia lamblia trophozoite viability. activity change, % at 7.66 µM, hits read low; in the data active = activity change below about -80%; inconclusive = between about -30% and that limit;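 also: parasites exposed to compound for two days anaerobically before the ATP read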
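Luminescent ATP signal served as the viability read-out, measured 15-30 min after adding ATP detection reagent to trophozoites that had been incubated with compounds for 48 hrs at 37 deg C anaerobically at 100 cells/well.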
PI4K2A block: PI4K2A (human) kinase inhibition | Q9BTU6 | purified PI4K2A, ADP-Glo luminescence, 1 h; stronger effect = lower value | activity change, negative = inhibition, % at 76.9 µM | 420,000 compounds, 0.13% hits; in the data active = activity change below about -50%; inconclusive = mostly about -30% to -49%
Target sequence (Q9BTU6 whole entry, looked up): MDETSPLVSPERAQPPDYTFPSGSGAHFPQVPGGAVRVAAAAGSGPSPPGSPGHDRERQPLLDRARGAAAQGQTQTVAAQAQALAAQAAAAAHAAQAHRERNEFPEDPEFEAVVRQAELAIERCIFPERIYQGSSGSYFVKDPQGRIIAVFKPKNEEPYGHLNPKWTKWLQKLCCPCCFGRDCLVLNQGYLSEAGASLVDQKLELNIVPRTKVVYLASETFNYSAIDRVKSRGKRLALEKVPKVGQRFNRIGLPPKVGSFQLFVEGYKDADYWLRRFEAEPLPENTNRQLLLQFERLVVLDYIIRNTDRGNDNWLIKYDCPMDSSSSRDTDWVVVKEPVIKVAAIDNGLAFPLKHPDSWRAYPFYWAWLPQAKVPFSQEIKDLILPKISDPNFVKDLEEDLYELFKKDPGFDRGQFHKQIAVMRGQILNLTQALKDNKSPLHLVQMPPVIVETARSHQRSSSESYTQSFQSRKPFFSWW
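Compounds are screened against recombinant PI4K2A using PI as substrate and ATP, the latter dispensed at 300 microM. Reactions run one hour at ambient temperature before ADP-Glo detection; full inhibition defined by wells lacking enzyme.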
Hits are given with their value; 0 = inactive; ? = inconclusive; - = no result shown. Unless noted, calls follow the shape of the dose curve; as a rule, active = well fitted curve in the direction sought with a large enough effect; inconclusive = small, poorly fitted or top-dose-only effect, or another doubt; inactive = no such curve, though single readings can be large; an effect the other way counts as inactive or inconclusive.

SMILES | Nrf2 block | KB-V1 cytotox | A549 viability | KB-3-1 tox | Giardia kill | PI4K2A block
COc1ccc(CNC(=O)C(C)Sc2nc3ccccc3c(=O)n2CC2CCCO2)cc1 (centres undefined) | 0 | 5.8µM | 0 | 0 | 0 | 0
COc1ccc(C2Nc3ccccc3C(=O)N2Cc2ccccc2)cc1COc1ccccc1F (centres undefined) | 0 | 0 | 0 | 0 | 0 | -
CN1CCN(C(=O)c2ccc(CSc3ccc(Cl)cc3)cc2)CC1 | ? | 7.3µM | 0 | ? | 0 | 0
COc1cc(C(=O)OCC(=O)NC2CCCC2)cc(NC(=O)c2ccco2)c1OC | 0 | 4.6µM | 0 | 0 | 0 | 0
Cc1ccc(-c2nnc(N3CCN(C(=O)COc4ccccc4)CC3)c3ccccc23)cc1 | 18.4µM | 2.59µM | ? | 18.4µM | 0 | 0
Cc1cccc(NC(=O)Cc2csc(COc3cccc(C)c3)n2)c1 | 0 | 0 | 0 | 0 | - | 0
Cc1ccc(CNC(=O)c2ccc3c(=O)c(O)c(-c4ccc(C)cc4)[nH]c3c2)cc1 | 20.6µM | ? | ? | 4.61µM | 0 | 0
Cc1ccc(NS(=O)(=O)c2ccc(C(=O)N3CCCCCC3)cc2)cc1 | ? | 4.6µM | 0 | ? | 0 | 0
Cc1ccc(Cn2ccn(CC(=O)Nc3ccccc3C(F)(F)F)c(=O)c2=O)cc1 | 0 | - | 0 | - | - | 0
Cc1ccc(S(=O)(=O)N2CCCC2CNC(=O)C(=O)Nc2ccc(F)cc2)cc1 (centres undefined) | 13µM | ? | 0 | ? | 0 | 0
O=C(COc1ccccc1C(=O)Nc1ccccc1)Nc1ccccc1-c1ccccc1 | - | 0 | - | ? | - | -
O=C(Nc1ccccc1Cl)OC1CC2CC1[C@H]1CCCCN1[C@H]2Cc1ccccc1 (some centres undefined) | - | - | - | - | - | 0
COc1ccc(Cl)cc1NC(=O)CN(C)C(=O)c1ccc(N2CCCCC2)c([N+](=O)[O-])c1 | ? | ? | ? | 14.6µM | 0 | 0
COc1cccc(Nc2nc(N)c([N+](=O)[O-])c(NCc3ccccc3)n2)c1 | ? | ? | 0 | ? | 0 | 0
CC1CCN(CCCNC(=O)c2cc(Sc3ccc(F)cc3)nc3ccccc23)CC1 | - | - | 0 | - | - | 0
COc1cccc(-n2c(CN3CCN(c4ccc(C)cc4)C(C)C3)nc3ccc([N+](=O)[O-])cc3c2=O)c1 (centres undefined) | 0 | 15µM | 0 | 0 | 0 | 0
CN(C)c1ccc(/C=C/c2c[n+](C)cc3ccccc23)cc1 | - | 0 | - | 0.461µM | - | -
Cc1ccc(N=C2NC(=O)/C(=C/c3cccnc3)S2)c(C)c1 | 0 | 0 | 0 | 0 | 0 | 0
O=C(NC(NC(=S)N1CCOCC1)C(Cl)(Cl)Cl)c1cccc2ccccc12 (centres undefined) | 0 | 16µM | 0 | 0 | 0 | 0
CNc1c2cccc(C)c2nc2c(C(=O)NCCN(C)C)cccc12 | 1.5µM | ? | 4.6µM | 0.29µM | 0 | 0
Cc1ccc(CCNC(=O)c2cc3c(-c4ccccc4F)nn(C)c3s2)cc1 | ? | 0 | 0 | 0 | - | 0
C=CCN1[C@H](C)COc2cc(F)ccc2S1(=O)=O | - | - | - | - | - | 0
COCCCNC(=S)N1CCN(c2nc(-c3ccc(Cl)cc3)cs2)CC1 | - | ? | - | 0 | - | 0
NS(=O)(=O)c1ccc(NC(=O)CSc2nnc(-c3cccs3)o2)cc1 | - | - | - | - | - | 0
Cc1ccccc1NC(=O)c1sc2nc(-c3ccncc3)ccc2c1N | 26µM | 0 | 0 | 0 | - | 0
SMILES | Nrf2 block | KB-V1 cytotox | A549 viability | KB-3-1 tox | Giardia kill | PI4K2A block
Cc1cc(N/C=C/C(=O)c2ccccc2)ccc1Br | ? | 0 | 0 | 0 | 0 | 0
Cc1ccc(CCC(=O)Nc2ncc(Cc3cccc(Cl)c3Cl)s2)o1 | 0 | 0.52µM | 0 | 0.12µM | 0 | 0
COc1ccc([N+](=O)[O-])cc1C(=O)Nc1ccc(Cc2ccncc2)cc1 | 0 | 0 | 0 | 0 | 0 | 0
Cc1cc(C)nc(NC(=O)/C=C/c2cccs2)c1 | 0 | 0 | 0 | 0 | 0 | 0
CCn1c(C(=O)N2CCC(C(=O)N3CCN(c4cccc(C)c4C)CC3)CC2)cc2sccc21 | 20.6µM | 0 | 0 | 0 | - | 0
COc1ccc(C(CNc2ncnc3sc(C)c(C)c23)N(C)C)cc1 (centres undefined) | ? | 10µM | 0 | ? | 0 | 0
COc1cccc(NC(=O)CN(C)C(=O)Cc2cccc3ccccc23)c1 | 0 | 0 | 0 | 0 | 0 | 0
COc1ccc(NS(=O)(=O)c2ccc(N3CCOCC3)c(NC(=O)c3ccc(OC)cc3)c2)cc1 | ? | 18µM | 0 | 0 | 0 | 0
CCCC[C@@H]1C(=O)N2N=C(c3ccccc3)c3ccccc3[C@H]2N2N=C(c3ccccc3)c3ccccc3[C@@H]12 | - | - | - | - | - | 0
CC1(C)Oc2c(ccc(O)c2CN2CCOCC2)C2=C1CCCC2 | 0 | 18µM | 0 | 0 | 0 | 0
O=C(NC1CC1(c1ccccc1)c1ccccc1)c1ccccc1 (centres undefined) | 0 | 16µM | 0 | ? | 0 | 0
CCCCCCCCCC1NC(C(=O)O)Cc2c1[nH]c1ccccc21 (centres undefined) | - | 0 | - | 0 | - | 0
COc1ccc(NC(=S)N/C(=N/S(=O)(=O)c2ccc(C)cc2)c2ccccc2)cc1 | ? | 0 | 0 | 0 | 0 | 0
Cc1cc(C)n(-c2cccc(Cl)c2)c(=O)c1C#N | 0 | 0 | 0 | 0 | 0 | 0
Cc1ccc(NC(=O)c2ccc(=O)[nH]n2)cc1S(=O)(=O)Nc1ccccc1Cl | 0 | 0 | 0 | 0 | 0 | 0
CC(=O)Oc1ccc2c(c1)OC(c1ccccc1)CC21CC(C)(C)NC(=S)N1 (centres undefined) | 0 | ? | 0 | 0 | 0 | 0
CC1=NN(C(=O)c2ccncc2)C(=O)C1N=Nc1ccc2ccccc2c1 (centres undefined) | ? | 6.51µM | ? | ? | 0 | ?
CCn1ccc2cc(OC)ccc2c1=S | 0 | 0 | 0 | 0 | 0 | 0
Fc1ccc(-c2nc(-c3cccs3)[nH]c2-c2ccc(F)cc2)cc1 | ? | 16µM | 0 | 18µM | 0 | 0
COC(=O)[C@@H](NC(=O)N1CCN(c2cccc(C(F)(F)F)c2)CC1)C(C)C | ? | ? | 0 | 0 | 0 | 0
Cc1ccc(C(=O)N2CCN(Cc3ccccc3)CC2)o1 | 0 | 0 | 0 | 0 | 0 | 0
NC(=S)N=Nc1c(O)n(Cc2ccc(F)cc2)c2ccccc12 | 0 | 0 | 0 | 0 | 0 | 0
COC(=O)CN1C(=O)[C@@H]2[C@H](C1=O)[C@@H]1CC(C(=O)OC)=C[C@@H](C(=O)OC)C3C1=C(C(=O)C31CCCCC1)[C@@H]2C (some centres undefined) | ? | - | 0 | - | 0 | -
O=C(CCc1ccccc1)NNC(=S)NC(=O)c1ccc(Cl)cc1 | 21µM | ? | 0 | 0 | 0 | 0
COc1cc2ccccc2cc1C(=O)N1CCN(C(C)=O)CC1 | 0 | 0 | 0 | 0 | 0 | 0
CCN(CC)C(=O)c1ccc2c3c(cccc13)C(=O)N(CCc1ccc(OC)c(OC)c1)C2=O | ? | 7.3µM | 0 | ? | 0 | 0
CCC(=O)c1c[nH]c(C(=O)NCCCN2CCOCC2)c1 | - | ? | 0 | 0 | 0 | 0
COc1ccc(S(=O)(=O)Nc2cc(C(=O)NC(C)C)ccc2N2CCOCC2)cc1 | 0 | ? | 0 | ? | 0 | 0
